# Bioassay records deposited in PubChem by Sanford-Burnham Center for Chemical Genomics.
# A3G deaminase – APOBEC3G DNA deaminase inhibitors, primary screen, biochemical, fluorescence, single-stranded DNA substrate, uHTS | DNA dC->dU-editing enzyme APOBEC-3G (Homo sapiens), Q9HC16 | recombinant A3G, ssDNA deamination FAM/TAMRA fluorescence | inhibition, % at 20 µM | actives 0.28% (n = 330,000);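 active = inhibition of at least 40% at 20 µM, with no more than 30% in the related APOBEC3A deaminase screen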;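 also: plate controls were DMSO wells with A3G for no effect and wells lacking A3G enzyme for full effect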
# PfG6PD inh – PfG6PD enzyme inhibitors, primary screen, biochemical, fluorescence intensity, uHTS; inhibition, % at 20 µM; glucose-6-phosphate dehydrogenase-6-phosphogluconolactonase (Plasmodium falciparum 3D7); PfGluPho enzyme, NADPH resazurin-diaphorase fluorescence; actives 0.78% (n = 350,000);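 active = inhibition reaching at least a set limit at 20 µM in the primary screen, cut at about 59% in these data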;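 also: 0% = DMSO wells with substrate and 100% = DMSO wells lacking glucose-6-phosphate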
# Neddyl block – inhibitors of cullin neddylation, primary screen, biochemical, TR-FRET, uHTS, NAE and Ubc12; AID 651699, 2012; inhibition, % at 25 µM; actives 0.58% (n = 360,000); in the data active = inhibition above about 36%
# Target sequence (P61081 whole entry, looked up): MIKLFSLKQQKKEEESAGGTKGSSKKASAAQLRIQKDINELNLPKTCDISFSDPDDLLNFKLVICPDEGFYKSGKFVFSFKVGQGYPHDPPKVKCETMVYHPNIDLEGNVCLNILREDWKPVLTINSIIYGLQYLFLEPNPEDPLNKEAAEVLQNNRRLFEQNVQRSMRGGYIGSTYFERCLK
# Target sequence (Q13564 whole entry, looked up): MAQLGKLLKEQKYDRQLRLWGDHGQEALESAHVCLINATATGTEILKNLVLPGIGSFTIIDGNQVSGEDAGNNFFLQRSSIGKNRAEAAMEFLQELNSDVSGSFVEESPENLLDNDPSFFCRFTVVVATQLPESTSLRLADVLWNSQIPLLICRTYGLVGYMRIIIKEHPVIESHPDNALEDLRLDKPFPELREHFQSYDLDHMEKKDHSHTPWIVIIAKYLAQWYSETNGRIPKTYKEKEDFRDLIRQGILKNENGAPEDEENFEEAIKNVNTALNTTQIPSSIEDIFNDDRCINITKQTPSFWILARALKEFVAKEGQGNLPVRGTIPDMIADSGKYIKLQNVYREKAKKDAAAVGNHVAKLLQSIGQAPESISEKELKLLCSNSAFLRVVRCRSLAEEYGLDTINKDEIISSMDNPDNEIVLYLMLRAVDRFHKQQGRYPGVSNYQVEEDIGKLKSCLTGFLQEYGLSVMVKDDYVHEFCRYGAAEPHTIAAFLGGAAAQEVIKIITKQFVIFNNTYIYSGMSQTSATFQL
# A3A deaminase – APOBEC3A ssDNA deaminase inhibitors, primary screen, selectivity assay for APOBEC3G inhibitor project, biochemical, FAM/TAMRA oligo cleavage fluorescence; actives 0.41% (n = 330,000); inhibition, % at 20 µM; recombinant A3A, FAM/TAMRA ssDNA deamination fluorescence; AID 493011, 2011; DNA dC->dU-editing enzyme APOBEC-3A (Homo sapiens), P31941;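 active = at least 40% inhibition at 20 µM here, with at most 30% in a related deaminase screen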;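 also: plate controls were A3A with DMSO for no effect and wells lacking A3A enzyme for full effect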
# GC-A act – GC-A stimulated cGMP production enhancers – HEK293 GC-A cells, cGMP TR-FRET, EC30 ANP, primary screen; AID 1671463, 2021; Atrial natriuretic peptide receptor 1 (Homo sapiens), P16066; activation, % at 10 µM; 0% at EC30 ANP, 100% saturating ANP; actives 0.14% (n = 370,000); in the data active = activation above about 40%
# GC-B act – human GC-B receptor activators, primary screen, HEK293 GC-B cells, cGMP TR-FRET, EC30 CNP. 0% at EC30 CNP, 100% saturating CNP. activation, % at 10 µM. actives 0.11% (n = 370,000). AID 1920062, 2024;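 active = activation at 10 µM reaching about 35% in either raw or pattern-adjusted values, limit read from the data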
# APOBEC3G confirm – APOBEC3G deaminase inhibitor retest, confirmation, biochemical, fluorescence, single-stranded DNA substrate, single concentration. inhibition, % at 20 µM. actives 72% (n = 890). recombinant A3G ssDNA deaminase, UDG/FAM-TAMRA fluorescence. shares compounds with A3G deaminase;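 active = inhibition reaching a set limit in any replicate at 20 µM, the limit being 80% of the first screen's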
# UDG ctr A3G – E. coli UDG inhibitors, confirmation, counter-screen for APOBEC3G inhibitor project, biochemical, single concentration, fluorescence, FAM/TAMRA oligo; 710 tested, under 10 active; shares compounds with A3G deaminase; inhibition, % at 20 µM; UDG counterscreen;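 active = compounds giving 40% or more inhibition at 20 µM in any one of the three replicates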;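 also: plate controls were DMSO wells with UDG and oligo for no effect and DMSO wells lacking both for full effect; inhibitors lower the FAM signal released by uracil excision and alkaline cleavage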
# PfG6PD confirm – PfG6PD inhibitors, hit retest, confirmation, biochemical, fluorescence intensity, single concentration; shares compounds with PfG6PD inh; recombinant PfGluPho, NADPH-diaphorase-resazurin fluorescence; inhibition, % at 20 µM; actives 34% (n = 2,400);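 active = inhibition of at least 50% at 20 µM in any single replicate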;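 also: 0% = DMSO with substrate and 100% = DMSO lacking glucose-6-phosphate substrate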
# Diaph ctr 10uM – diaphorase inhibitors and chemical oxidizers, confirmation, counter-screen for P. falciparum G6PD inhibitor project, biochemical, fluorescence intensity, 10 µM NADPH | inhibition, % at 20 µM | shares compounds with PfG6PD inh | actives 39% (n = 820) | diaphorase-coupled resazurin reduction, NADPH 10 uM;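 active = average inhibition reaching 50% or more with the compound at 20 µM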;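 also: resorufin red fluorescence formed as diaphorase reduces resazurin using NADPH; 0% = DMSO with enzyme and 100% = DMSO without enzyme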
# Diaphorase 30uM – diaphorase inhibitors and chemical oxidizers, confirmation, counter-screen for P. falciparum G6PD inhibitor project, biochemical, fluorescence intensity, 30 µM NADPH; shares compounds with PfG6PD inh; Diaphorase/resazurin coupled assay, resorufin fluorescence; inhibition, % at 20 µM; actives 29% (n = 820);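 active = inhibition averaging 50% or more, tested at 20 µM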;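 also: 0% = DMSO with enzyme and 100% = DMSO wells lacking diaphorase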
# * = called active by the depositor; · = no result shown. Shown are actives, neighbours in structure and some others; about 2% of the full set was active somewhere.
SMILES,A3G deaminase,PfG6PD inh,Neddyl block,A3A deaminase,GC-A act,GC-B act,PfG6PD confirm,Diaph ctr 10uM,Diaphorase 30uM,others
CN1CC[C@@H]2CN[C@H](c3ccccc3)C[C@@H]21,·,·,·,·,0,5,·,·,·,
Cc1c(P(=S)(c2ccccc2)c2ccccc2)c2ccccc2n1C,·,·,·,·,-24,-23,·,·,·,
COC(=O)C1=C(C(=O)OC)SC2(S1)C(C(=O)OC)=C(C(=O)OC)Sc1c2ssc1=O,·,86*,-42,·,43*,65*,60*,-2,-3,
O=c1c2ccccc2[se]n1-c1ccccc1,91,127*,-5,43,-30,-5,113*,-23,-5,
C[C@H](NC(=O)OCc1ccccc1)C(=O)NC(Cc1ccccc1)P(=O)(Oc1ccccc1)Oc1ccccc1 (stereo partly drawn),·,·,·,·,-4,-3,·,·,·,
O=C(O)CC1OCC=C2CN3CCC45C6=CC(=O)C(=O)C([N+](=O)[O-])=C6NC4C1C2CC35 (stereo not drawn),·,107*,-42,·,·,·,105*,91*,97*,
O=C1C(=O)c2ccccc2-c2ccccc21,-1,117*,-166,0,5,-3,97*,88*,90*,
C=C1C(=O)OC2CC(C)C3C=CC(=O)C3(C)C(O)C12 (stereo not drawn),·,22,8,·,·,·,·,·,·,
COc1cccc(NC2=NCCS2)c1,·,·,·,·,3,0,·,·,·,
Fc1ccc2nc(-c3ccc(CN4CCC(n5nnc6ccccc65)CC4)cc3)c(-c3ccccc3)nc2c1,·,·,·,·,7,1,·,·,·,
CCOC(=O)C(O)(c1ccc(NC(=O)c2ccc(Cl)c(Cl)c2)cc1)C(F)(F)F (stereo not drawn),-10,62*,7,-3,-1,-6,-27,·,·,
O=S(=O)(c1ccc(Cl)cc1)N1Cc2ccc(Br)cc2-n2nncc2C1,·,·,·,·,-9,-5,·,·,·,
Cc1nc2c(=O)n(C)c(=O)nc-2n(C)n1,-3,120*,-81,2,0,9,109*,98*,102*,
CNC(=O)Oc1cccc(-c2cn3cc(Cl)ccc3n2)c1,0,61*,0,1,6,2,17,·,·,
O=C(O)CCl,·,·,·,·,4,3,·,·,·,
O=C1C=CC(=O)C=C1,82*,54,4,5,0,7,·,·,·,APOBEC3G confirm=88*;UDG ctr A3G=-3
O=C1C(=O)c2cccc3cccc1c23,-2,0,-26,2,-2,1,·,·,·,
CCOC(=O)C(O)(c1ccc(N(C)C(=O)c2ccc(Cl)c(Cl)c2)cc1)C(F)(F)F (stereo not drawn),-12,14,2,3,0,0,·,·,·,
O=C(NCCN1CCC2(CC1)C(=O)NCN2c1ccccc1)c1ccc(Cl)cc1,·,·,·,·,-5,-1,·,·,·,
CC(NC(=O)OCc1ccccc1)P(=O)(Oc1ccccc1)Oc1ccccc1 (stereo not drawn),·,·,·,·,-3,-6,·,·,·,
CCCC(=O)Nc1ccc(N2CCN(CC)CC2)c(Cl)c1,-1,26,5,-2,1,-6,·,·,·,
CC1CCN(C(CC(=O)c2ccccc2)C(=O)c2ccccc2)CC1 (stereo not drawn),·,94*,1,·,13,14,0,·,·,
N#CCCC#N,·,·,·,·,-2,-13,·,·,·,
NC1CCc2cc(O)c(O)cc2C1 (stereo not drawn),4,69*,-10,2,-2,4,76*,-2,6,
CCCN1CCc2cccc3c2[C@H]1Cc1ccc(O)c(O)c1-3,23,86*,33,-10,·,·,82*,28,11,
SMILES,A3G deaminase,PfG6PD inh,Neddyl block,A3A deaminase,GC-A act,GC-B act,PfG6PD confirm,Diaph ctr 10uM,Diaphorase 30uM,others
CCCCCCCCn1sccc1=O,-18,92*,2,-1,49*,14,78*,-9,-9,
COC(=O)C1=C(c2ccc(OC(F)(F)F)cc2)C[C@@H]2CC[C@H]1N2C(=O)NCc1ccco1,·,·,·,·,-2,-3,·,·,·,
CCCC(=O)NC1=C(N2CC2)C(=O)C(NC(=O)CCC)=C(N2CC2)C1=O,·,81*,-32,·,-7,-6,94*,85*,82*,
COc1ccc(OC(=O)N(C)C[C@H]2OCc3cnnn3CCCC(=O)N([C@@H](C)CO)C[C@@H]2C)cc1,·,·,·,·,2,-2,·,·,·,
CCC(COC(=O)NC)NC(=O)Oc1cccc(C)c1 (stereo not drawn),-1,-24,0,-5,4,2,·,·,·,
CC1=NN=C(c2ccc(N)cc2)c2cc3c(cc2C1)OCO3,-3,44,10,-1,6,4,9,·,·,
COC(=O)C1C(c2ccc(C)cc2)CC2CCC1N2C (stereo not drawn),·,·,·,·,4,-1,·,·,·,
c1ccc(-c2nc(N3CCOCC3)s[n+]2-c2ccccc2)cc1,4,59*,0,-1,12,4,73*,-24,-25,
O=C(c1ccccc1)N1Cc2cc(Br)ccc2-n2nncc2C1,·,·,·,·,-2,2,·,·,·,
CCCCCCCCc1ccc(O)cc1,-10,-16,-9,-4,2,5,·,·,·,
CNC(=O)Oc1ccc(-c2cn3cc(C)ccc3n2)cc1,-8,62*,39,-1,-2,1,47,·,·,
c1cncc(C2Nc3cccc4cccc(c34)N2)c1,45*,39,-15,22,7,1,·,·,·,APOBEC3G confirm=64*
